Results as given in PubChem BioAssay (Tox21).
Results filed as inconclusive are left out. Where a call stands in place of a potency, no number is given. Some compounds were tested as several samples or in several runs, with calls that do not always agree. Active and inactive are the calls of the source. Unless noted, the call rests on the fitted dose curve; in most records, active means well fitted curve in the direction sought with a large enough effect in the repeat runs; inconclusive means weak or mixed curves; inactive means no such curve, though single readings can be large; an effect the other way counts as inactive or inconclusive.

Columns and labels:
[1] = molecular target: Retinoic acid receptor RXR-alpha (Homo sapiens) (UniProt P19793); assay: qHTS assay to identify small molecule agonists of the RXR signaling pathway (AID 1159527; calls by dose curve; further: nearly all actives have a fitted effect of over 35% in size; further: potency means the concentration at half of the fitted maximal effect)
Sequence of Retinoic acid receptor RXR-alpha (Homo sapiens) (P19793 whole entry, looked up): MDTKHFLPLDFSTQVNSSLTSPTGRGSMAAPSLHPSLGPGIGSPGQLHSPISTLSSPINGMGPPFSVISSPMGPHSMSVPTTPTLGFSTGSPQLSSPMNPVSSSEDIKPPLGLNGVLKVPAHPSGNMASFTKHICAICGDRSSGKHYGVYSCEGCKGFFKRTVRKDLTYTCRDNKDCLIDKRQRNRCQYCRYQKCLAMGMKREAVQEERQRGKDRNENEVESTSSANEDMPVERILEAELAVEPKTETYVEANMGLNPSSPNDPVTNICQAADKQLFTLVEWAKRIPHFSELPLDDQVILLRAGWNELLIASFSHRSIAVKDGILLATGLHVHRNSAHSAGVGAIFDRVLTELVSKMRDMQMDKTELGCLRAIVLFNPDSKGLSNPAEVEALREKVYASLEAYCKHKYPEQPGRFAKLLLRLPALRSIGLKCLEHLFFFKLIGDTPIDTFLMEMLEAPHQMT
How it was run: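 Read-out: beta-lactamase FRET ratio (405 nm excitation, 460 and 530 nm emission) after 2 hr substrate loading at room temperature. Cells were RXR-alpha-UAS-bla HEK 293T treated with compounds for 16 hr in 2% charcoal-stripped FBS medium.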

[2] = qHTS assay to identify small molecule agonists of the RXR signaling pathway - cell viability counter screen (AID 1159529); further: series mostly up to about 77 µM; nearly all actives have a fitted effect of over 50% in size
How it was run: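 HEK 293T RXRa-bla cells, 2% CS-FBS; 5 h settle; cpd 16 h 37 C, 5% CO2; CellTiter-Glo 30 min RT, luminescence. Tetraoctyl ammonium bromide as positive control.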

[3] = qHTS assay to identify small molecule antagonists of the retinoid acid receptor (RAR) signaling pathway - cell viability counter screen (AID 1159551); further: nearly all actives have a fitted effect of over 35% in size
How it was run: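 C3RL4 RARE-luciferase cells, 1,000/well, incubated overnight, then dosed with compound plus 1 uM retinol (final). After 6 hr at 37 C, viability read by CellTiter-Glo ATP luminescence following 30 min at room temperature.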

[4] = qHTS assay to identify small molecule antagonists of the retinoic acid receptor (RAR) signaling pathway (AID 1159552; further: nearly all actives have a fitted effect of over 50% in size)
How it was run: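 Cells of the C3RL4 line were seeded, incubated overnight, then dosed with compounds in DMSO followed immediately by retinol (1 uM final). Six hours later luciferase detection reagent went in; signal was measured after 30 min at RT.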

[5] = qHTS assay to identify small molecule agonists of the retinoic acid receptor (RAR) signaling pathway (AID 1159553)
How it was run: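 C3RL4 RARE-luciferase cells were seeded at 1,000/well and grown overnight at 37 C, then exposed to compounds for 6 hr at 37 C, 5% CO2. Luciferase reagent was added and luminescence was read after 30 min at room temperature.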

SMILES | Potency [1] | Potency [2] | outcome [3] | Potency [4] | outcome [5]
O=c1cc[nH]c(=S)[nH]1 | 493 nM (active) and inactive | inactive | inactive | inactive | inactive
OCCc1ccccc1 | inactive | inactive | inactive | inactive | inactive
O=C(O)c1cc(N=Nc2ccc(S(=O)(=O)Nc3ccccn3)cc2)ccc1O | inactive | inactive | inactive | inactive | inactive
CCOc1ccc(NC(=O)CC(C)O)cc1 (configuration not stated) | inactive | inactive | inactive | inactive | inactive
NC(N)=O | inactive | inactive | inactive | – | –
O=C1CN(/N=C/c2ccc([N+](=O)[O-])o2)C(=O)N1 | inactive | inactive | inactive | inactive | inactive
NNC(=O)c1ccncc1 | inactive | inactive | inactive | – | –
C[C@]12C=CC(=O)C=C1CC[C@@H]1[C@@H]2[C@@H](O)C[C@@]2(C)[C@H]1CC[C@]2(O)C(=O)CO | inactive | inactive | inactive | inactive | inactive
O=C(O)CS | inactive | inactive | inactive | – | –
Cc1cc(=O)[nH]c(=S)[nH]1 | inactive | inactive | inactive | – | –
CC1(C)[C@@H]2CC[C@@]1(C)C(=O)C2 | inactive | inactive | inactive | inactive | inactive
O=S(=O)(O)NC1CCCCC1 | inactive | inactive | inactive | inactive | inactive
N=C(N)c1ccc(OCCCCCOc2ccc(C(=N)N)cc2)cc1 | inactive | inactive | inactive | inactive | inactive
CCCCCCCCCCCCCCCC(=O)O | inactive | inactive | inactive | inactive | inactive
